Growth data for 9 molecules are collected here from PubChem BioAssay (NCI).

Assay in all cases: NCI-60 one-dose screen, 48 h (100 = growth as untreated, 0 = no growth, -100 = all killed)
One test concerns HCT-15 colon. The following applies: 10 µM unless noted.
A further test concerns HT29 colon. The note with it: 10 µM unless noted.
The next test has as its system SNB-75 CNS. The following applies: 10 µM unless noted.
The subject of the next test is SNB-19 CNS. The following applies: 10 µM unless noted.
The subject of the next test is U251 CNS. The note with it: 10 µM unless noted.
For the next test, the system named is PC-3 prostate. The following applies: 10 µM unless noted.
For another test, the system named is SK-MEL-5 melanoma. The note with it: 10 µM unless noted.
The next test has as its system UACC-62 melanoma. The following applies: 10 µM unless noted.
The test system of another test is SK-MEL-28 melanoma. The following applies: 10 µM unless noted.
The next test deals with SK-MEL-2 melanoma. The following applies: 10 µM unless noted.
A further test relates to EKVX NSCLC. The note with it: 10 µM unless noted.
The subject of a further test is SN12C renal. The following applies: 10 µM unless noted.
The next test relates to UO-31 renal. The following applies: 10 µM unless noted.
The subject of another test is TK-10 renal. The following applies: 10 µM unless noted.
In the next test the test system is ACHN renal. The note with it: 10 µM unless noted.
The subject of the next test is A498 renal. The following applies: 10 µM unless noted.
The test system of another test is CCRF-CEM leukemia. The note with it: 10 µM unless noted.
The next test concerns MOLT-4 leukemia. The note with it: 10 µM unless noted.
For the next test, the system named is LOX IMVI melanoma. The following applies: 10 µM unless noted.
Another test concerns CAKI-1 renal. The note with it: 10 µM.

Structures are written as SMILES. The panel holds about 83,000 compounds, 20% with a hit somewhere; the sample as a whole holds those more often.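 Results are percent growth after 48 hours of single-concentration exposure. 100 means growth as in untreated cells, lower positive values show inhibition; negative values down to -100 show cell death.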 Unmarked numbers belong to inactive results. Active and inactive are the calls of the source. The calls were made as follows: active = growth percent below 10; inactive = the rest.

Regarding `Cc1cc(O)c(=O)cc2c1C[C@H]1CC(C)(C)/C=C/C[C@]3(C)Oc4cc(=O)c(O)cc(C)c4C[C@H]3C[C@H](O)[C@@]1(C)O2`, the growth in the test with HCT-15 colon was 18.5%; with HT29 colon, 8.78% (active); in the test on SNB-75 CNS, 23.9%; with SNB-19 CNS, 11.2%; in the test with U251 CNS, 3.83% (active); with PC-3 prostate it was 9.28% (active). For the same molecule, the growth in the test on SK-MEL-5 melanoma was -46.5% (active); with UACC-62 melanoma it was -41% (active); with SK-MEL-28 melanoma it was 11.1%; in the test with SK-MEL-2 melanoma, -27.1% (active); in the test with EKVX NSCLC, 3.91% (active); in the test on SN12C renal, 6.41% (active). Moreover, the growth in the test on UO-31 renal is -15.8% (active); in the test with TK-10 renal, -1.4% (active); in the test on ACHN renal, -3.47% (active); with A498 renal it was -7.88% (active); in the test on CCRF-CEM leukemia, 4.82% (active); with MOLT-4 leukemia it was 2.51% (active).

For the molecule `COc1cc(O)c2c(c1)[C@H]1O[C@@H]1C[C@H](O)[C@H](O)C(=O)/C=C\C[C@H](C)OC2=O`, the growth in the test with HCT-15 colon is 28.7%; in the test with HT29 colon, 12.6%; with SNB-75 CNS, 87.1%; in the test with SNB-19 CNS it was 81.3%; with U251 CNS, 72.4%; with PC-3 prostate, 66.8%. For the same molecule, the growth with SK-MEL-5 melanoma was 7.59% (active); in the test with UACC-62 melanoma, -12.4% (active); in the test on SK-MEL-28 melanoma it was 6.98% (active); in the test with SK-MEL-2 melanoma, 20.1%; in the test with EKVX NSCLC it was 51.8%; in the test on SN12C renal, 53.5%. For the same molecule, the growth with UO-31 renal was 20.4%; with ACHN renal, 45.4%; in the test on A498 renal, 58.9%; in the test on CCRF-CEM leukemia, 22.2%; in the test with MOLT-4 leukemia it was 33.6%.

Take `COc1ccc(S(=O)(=O)NCCCNc2nccc(-n3cnc4ccccc43)n2)cc1`: the growth in the test with HCT-15 colon was 92.3%; in the test on HT29 colon it was 99.7%; in the test on SNB-75 CNS, 88.2%; in the test on SNB-19 CNS it was 100%; with U251 CNS it was 94.5%; in the test with PC-3 prostate, 89.7%. The growth was 70.1% with SK-MEL-5 melanoma; 93.4% in the test on LOX IMVI melanoma; 106% in the test on SK-MEL-28 melanoma; 103% with SK-MEL-2 melanoma; 84.4% in the test on EKVX NSCLC; 92.4% with SN12C renal. Moreover, the growth in the test on UO-31 renal is 67.2%; in the test with TK-10 renal it was 103%; in the test with ACHN renal, 88.2%; in the test on CAKI-1 renal it was 68.8%; with A498 renal, 81.9%; with CCRF-CEM leukemia it was 91.4%. The growth in the test on MOLT-4 leukemia is 77%.

For the molecule `Cc1cc(-c2ccc3nc(N)sc3c2)nc2ccc3[nH]ncc3c12`, the growth was 33.9% with HCT-15 colon; 21.1% in the test on HT29 colon; -12.7% (active) in the test on SNB-75 CNS; 39.8% with SNB-19 CNS; 29.3% in the test with U251 CNS; 62.5% in the test with PC-3 prostate. The growth was 26.3% in the test with SK-MEL-5 melanoma; 21.9% in the test with UACC-62 melanoma; 38.4% in the test on SK-MEL-28 melanoma; -3.92% (active) in the test on SK-MEL-2 melanoma; 32% in the test on SN12C renal; 51.4% with UO-31 renal. Further, the growth in the test with TK-10 renal is 50.1%; in the test with ACHN renal it was 40.7%; in the test with CAKI-1 renal it was 20.3%; in the test on A498 renal, -9.07% (active); with CCRF-CEM leukemia, 27.1%; with MOLT-4 leukemia it was 33.2%.

With `COc1ccc(NS(=O)(=O)c2ccc(-c3cnc(C4CC4)o3)cc2)cc1Cl`, the growth in the test with HCT-15 colon was 29.3%; with HT29 colon it was 10.6%; in the test with SNB-75 CNS, -2.75% (active); in the test on SNB-19 CNS, 43.8%; with U251 CNS, 36%; in the test with PC-3 prostate it was 25.2%. The growth in the test on SK-MEL-5 melanoma was 18.1%; in the test on UACC-62 melanoma, 34.1%; in the test with SK-MEL-28 melanoma, 66.9%; in the test on SK-MEL-2 melanoma, 49.9%; in the test with EKVX NSCLC, 38.2%; with UO-31 renal it was 51.8%. Besides, the growth in the test on TK-10 renal is 69%; with ACHN renal it was 46.1%; in the test with CAKI-1 renal, -22.9% (active); in the test on A498 renal, 13.1%; in the test with CCRF-CEM leukemia it was 17.2%; in the test on MOLT-4 leukemia, 32.4%.

Take `O=C1c2c(c3c4cccnc4[nH]c3c3ccc4ccccc4c23)C(=O)N1CCN1CCCCC1`: the growth with HCT-15 colon is 45.5%; with HT29 colon it was 44.8%; in the test on SNB-75 CNS, 53.8%; in the test on SNB-19 CNS it was 41.1%; with U251 CNS it was 55.1%; with PC-3 prostate, 59.5%. Also, the growth with SK-MEL-5 melanoma is 48.1%; in the test with UACC-62 melanoma, 49.6%; in the test on SK-MEL-2 melanoma, 114%; in the test with EKVX NSCLC it was 78%; in the test with SN12C renal, 45.2%; in the test on UO-31 renal, 36.9%. The growth in the test on TK-10 renal was 104%; with ACHN renal, 20%; in the test with CAKI-1 renal, 22.8%; in the test with A498 renal, 80.1%; in the test with CCRF-CEM leukemia it was 17.9%; with MOLT-4 leukemia, 6.84% (active).

`CN1C(=O)/C(=C/C=C/c2ccco2)SC1=S`: the growth is 63.5% in the test on HCT-15 colon; 90.9% in the test with HT29 colon; 92.6% with SNB-75 CNS; 88.5% with SNB-19 CNS; 66.8% in the test with U251 CNS; 80% in the test on PC-3 prostate. The growth was 40% in the test with SK-MEL-5 melanoma; 77.2% in the test with UACC-62 melanoma; 87.2% in the test on EKVX NSCLC; 58.3% with UO-31 renal; 113% in the test on TK-10 renal; 75.7% in the test with ACHN renal. Besides, the figures for the growth in the test on CAKI-1 renal, with CCRF-CEM leukemia and in the test on MOLT-4 leukemia were 95.2%, 60.8% and 90.3%, respectively.

Take `COc1ccc(C(=O)n2cc(C=O)c3ccccc32)cc1`: the growth in the test on HCT-15 colon was 87.9%; in the test on HT29 colon it was 118%; with SNB-75 CNS it was 99%; in the test on SNB-19 CNS, 87.5%; in the test with U251 CNS it was 93.9%; in the test with PC-3 prostate it was 90.5%. Further, the growth with SK-MEL-5 melanoma was 98.1%; in the test on LOX IMVI melanoma it was 76.2%; in the test with SK-MEL-28 melanoma, 102%; with SK-MEL-2 melanoma it was 104%; with EKVX NSCLC, 97.6%; in the test on SN12C renal, 94.7%. Moreover, the growth in the test on UO-31 renal was 70.9%; in the test with TK-10 renal, 123%; in the test with ACHN renal, 92.4%; in the test with CAKI-1 renal it was 85%; in the test with A498 renal it was 122%; in the test on CCRF-CEM leukemia it was 103%. Besides, the growth in the test with MOLT-4 leukemia is 101%.

With `N/C(=N\OC(=O)CSc1nc2ccccc2s1)c1ccc(Cl)cc1`, the growth in the test with HCT-15 colon is 101%; with HT29 colon it was 103%; with SNB-75 CNS, 88.7%; in the test on SNB-19 CNS, 99.4%; in the test on U251 CNS it was 96.8%; in the test on PC-3 prostate it was 99.9%. The growth in the test with SK-MEL-5 melanoma is 100%; in the test with UACC-62 melanoma it was 87.8%; in the test on SK-MEL-28 melanoma, 106%; in the test on SK-MEL-2 melanoma it was 101%; in the test with EKVX NSCLC, 86.6%; with UO-31 renal it was 76.6%. The growth in the test on TK-10 renal is 127%; in the test with ACHN renal, 91.4%; with CAKI-1 renal, 83.4%; with CCRF-CEM leukemia it was 102%; in the test with MOLT-4 leukemia, 96.7%.
